Assay results reported in PubChem BioAssay AID1259313 (Sanford-Burnham Center for Chemical Genomics, 2017).
About 8,500 (2.5%) of roughly 340,000 compounds were called active.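 The calls were made as follows: active = melting temperature shift of at least 10% of the positive control shift, at one fixed dose; inactive = the rest.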 For the sample, actives were picked, then their nearest neighbours and some compounds at random.

Tested on: Glutamate receptor ionotropic, NMDA 3A (GRIN3A) ligand-binding domain
Test: NR3A LBD thermal stabilization by compounds – biophysical, differential scanning fluorimetry, uHTS, primary screen (AID 1259313)
Details: at 25 µM, hits give high values, 0% = protein alone, 100% = glycine-bound protein

Tm shift relative to glycine control, inactive:
C=CCNC(=O)COC(=O)c1ccccc1C(=O)N(C)C1CCCCC1 -0.25%
COc1ccc(C2=NN(c3ccccc3)C(c3cccs3)C2)cc1 (stereo not drawn) 0.58%
COc1ccc(C(=O)NC(Cc2ccc(OC(=O)c3ccc(OC)cc3)cc2)C(=O)O)cc1 (stereo not drawn) 1.26%
Cc1ccc(C2CC(c3cccc(NS(C)(=O)=O)c3)=NN2S(C)(=O)=O)cc1 (stereo not drawn) -1.41%
COC(=O)Cc1ccc(NC(=S)NCc2ccc(Cl)cc2)cc1 -5.66%
COc1ccc(N2CCN(CCNC(=O)Nc3cc(Cl)ccc3Cl)CC2)cc1 -1.01%
Cc1ccc(-n2ncc3c(=O)[nH]cnc32)c(C)c1 -2.15%
CC(C)n1cnc2c(Nc3cccc(Cl)c3)nc(N(CCO)CCCO)nc21 1.29%
CCS(=O)(=O)c1ccc(O)c(NC(=O)COc2ccc(Cl)cc2)c1 1.4%
Cc1sc(NC(=O)C2=COCCO2)c(C#N)c1C -1.88%
CC1CCCCN1S(=O)(=O)c1ccc(S(=O)(=O)N(CC(=O)Nc2ccccc2)Cc2cccs2)cc1 (stereo not drawn) -4.57%
Cc1ccc(CSCC(=O)N(C)CC(=O)Nc2cccc(F)c2)cc1 -1.41%
O=C(NCc1ccco1)C(c1ccncc1)N(C(=O)Cn1nnc2ccccc21)c1ccccc1 (stereo not drawn) -1.69%
Cc1ccc(C(=O)/C=C/c2c(C)nn(-c3ccccc3)c2Cl)cc1 -10.2%
O=C(COC(=O)c1cc(-c2cccs2)nn1-c1ccccc1)Nc1cc([N+](=O)[O-])ccc1Cl -1.02%
Cc1cc2c(=O)n(C)c(SCC(=O)c3cc4ccccc4o3)nc2s1 -0.65%
O=C1/C(=C\c2ccc([N+](=O)[O-])cc2)CS(=O)(=O)C/C1=C/c1ccc([N+](=O)[O-])cc1 -9.77%
CCCc1cc(C(=O)Nc2ccc(Cl)cn2)cs1 0.69%
COc1ccc(CCNC(=O)C(=O)Nc2ccc3nc4n(c(=O)c3c2)CCCCC4)cc1OC -0.47%
COc1ccc(C)cc1Nc1n[n+](-c2ccccc2)c(-c2cccc(Cl)c2Cl)s1 4.85%
CC(C)c1ccc(C=NNc2ccc([N+](=O)[O-])cn2)cc1 -2.51%
COc1ccc(NC(C(=O)Nc2cccc(C(C)=O)c2)c2ccccc2)cc1 (stereo not drawn) -15.9%
CC(C)c1c(C(=O)N/N=C/c2ccccc2C(=O)O)nnn1-c1nonc1N -7.76%
CC(C)Oc1ccc(/C=C(\NC(=O)/C=C/c2ccco2)C(=O)NCCc2nc3ccccc3[nH]2)cc1 -0.09%
COC(=O)c1cn(C)c2ccc(S(=O)(=O)N3CC(C)CC(C)C3)cc2c1=O (stereo not drawn) 1.34%
CC1C(=O)Nc2ccc(S(=O)(=O)N3CCN(c4ccccc4F)CC3)cc2NC1=O (stereo not drawn) 0.26%
Cc1cccc(OCc2nnc(SCn3nnc4ccccc4c3=O)o2)c1 -0.61%
O=C(CSc1ccccn1)Nc1nc2c(ccc3ccccc32)s1 -2.83%
COc1ccc2c(C)cc3nnnn3c2c1 1.26%
CCCNC(=O)c1cnc(-c2ccccc2)nc1-c1ccccc1 -1.35%
NC(=S)c1ccc(C(N)=S)o1 9.83%
COc1cc(/C(=C/c2ccccc2)c2ccccc2)c2c(c1)oc1ccccc12 3.2%
CC(CO)N1CCS(=O)(=O)CC1 (stereo not drawn) 0.09%
Cc1cc2[nH]ncc2cc1NC(=S)NC(=O)c1ccccc1 -2.48%
CC(=O)c1ccc(OCCCC(=O)Nc2ccc(C)c(S(=O)(=O)N3CCOCC3)c2)cc1 1.04%
COc1ccc2c(c1)C(=O)CC(c1ccccc1)O2 (stereo not drawn) -1.87%
O=C(CCCN1C(=O)CSc2ncccc21)N1CCN(c2cccc(C(F)(F)F)c2)CC1 -1.45%
Cn1cc(/C=C/C(=O)N2CCCC(C(=O)c3ccc(C(F)(F)F)cc3)C2)cn1 (stereo not drawn) 1.32%
O=C(CCNS(=O)(=O)c1ccc(Br)s1)NCc1ccccc1Cl -2.24%
O=C(O)c1cccnc1Sc1ncnc2sc3c(c12)CCC3 -2.96%
COc1ccc(S(=O)(=O)N2CCN(C(=O)N(C)C)C2C)cc1 (stereo not drawn) -2.39%
Cc1c(NS(=O)(=O)c2cccc(C(=O)Nc3ccc(SC(F)F)cc3)c2)c(=O)n(-c2ccccc2)n1C -4.82%
CCC(CC)NC(=O)CSc1nnc(-c2c[nH]c3ccccc23)o1 1.71%
CSc1ncccc1C(=O)Nc1ccc(C)cn1 0.09%
COc1ccc(S(=O)(=O)N(C)C[C@H]2Oc3c(NC(=O)Nc4ccc5c(c4)OCO5)cccc3C(=O)N([C@H](C)CO)C[C@@H]2C)cc1 -34%

Tm shift relative to glycine control, active:
O=C(O)C1CCCCC1C(=O)N1CCN(S(=O)(=O)c2ccc(F)cc2)CC1 (stereo not drawn) 14.4%
Cc1ccc(CNC(=O)CCNS(=O)(=O)c2cccc3nonc23)cc1 17.3%
O=C(NCCc1c[nH]c2ccccc12)c1cccc(Br)c1 31.4%
Cc1ccc(-c2cn(S(=O)(=O)c3cccc([N+](=O)[O-])c3)nc2N)cc1 23.9%
COc1cccc(/C=N/NC(=O)c2[nH]nc3c2CCc2ccccc2-3)c1O 20.4%
Cc1nc(NC(=O)c2ccc3c(c2)OCCO3)ccc1Br 11.1%
O=C(CSc1nc(Nc2ccccc2)nc(N2CCOCC2)n1)Nc1cc(Cl)ccc1O 32.6%
CCOc1c(Cl)cc(/C=N/O)cc1OC 10.8%
CC1=NN(c2ccc(Cl)c(C(=O)O)c2)C(=O)/C1=C/c1ccc(-c2ccccc2[N+](=O)[O-])o1 31.1%
O=C1c2ccccc2C(O)N1Cc1ccccc1Cl (stereo not drawn) 12.8%
O=C(Nc1ccccc1)Nc1nnc(COc2ccccc2F)s1 38.9%
Oc1ccccc1C1=NN(c2ccccc2)C(c2ccccc2)C1 (stereo not drawn) 11.9%
COc1cccc(/C=N/Nc2cc(C)nc(-c3ccccc3O)n2)c1O 30.6%
